# ± gives the standard deviation.
# System: RAW-Dual (murine macrophage reporter line)
# Experiment: NF-kB reporter (SEAP) activity fold change vs agonist alone; higher = enhanced NF-kB activity
# Details: modulator concentration 10 µM; agonist: MPLA […]
# Procedure, shortened: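 RAW-Dual murine macrophage reporter cells were seeded at 50 000 per well in 384-well plates and pre-incubated 1 hour at 37 °C with compound pin-transferred to 10 μM final. After 1 hour, a PRR agonist was added and cells incubated overnight. Supernatant NF-κB (SEAP, QUANTI-Blue, 620 nm absorbance) and IRF (Lucia luciferase, QUANTI-Luc, luminescence) signals were divided by the mean agonist-only control on the same plate to give fold change. Two replicate plates were averaged, with errors by propagation.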
row,SMILES,NF-kB reporter
1,CCc1c(C)nc(-n2nc(C)cc2NC(=O)CSCc2ccccc2)[nH]c1=O,0.885 ± 0.038
2,COC(=O)Nc1nc2cc(S(=O)c3ccccc3)ccc2[nH]1 (centres undefined) [Prestw-1459],0.932 ± 0.051
3,Cc1[nH]c2ccccc2c1CCNCc1ccc(/C=C/C(=O)NO)cc1,2.77 ± 0.17
4,O=C(CSc1nc(-c2ccccc2)c(-c2ccccc2)[nH]1)N1CCOCC1,1.05 ± 0.1
5,O=[N+]([O-])c1ccc2nc(S)sc2c1,1.11 ± 0.027
6,Cc1n[nH]c(C)c1CCC(=O)NC1CCC(F)(F)CC1,0.879 ± 0.048
7,O=C(Nc1nc2ccc(Cl)cc2s1)c1ccc(Br)s1,0.924 ± 0.025
8,CC1(C)[C@H](C(=O)O)N2C(=O)C[C@H]2S1(=O)=O,1.06 ± 0.033
9,NCC(=O)O,0.96 ± 0.021
10,Br.C=CCn1c(=N)n(CC(=O)c2cccc([N+](=O)[O-])c2)c2ccccc21,0.905 ± 0.062
11,Cc1cc(OC2CCN(C(=O)c3csc(C)n3)CC2)nc(C)n1,0.923 ± 0.068
12,Ic1ccc(N=Cc2ccc(C=Nc3ccc(I)cc3)cc2)cc1,0.997 ± 0.097
13,O=Cc1ccc(OC(=O)c2cccc(C(=O)Oc3ccc(C=O)cc3)c2)cc1,1.02 ± 0.092
14,COc1ccc(-c2[nH]c(-c3ccccc3)nc2SCC(=O)NC2CCCC2)cc1,1.64 ± 0.11
15,CCN(C=Nc1sc2c(c1C#N)CC(C)(C)NC2(C)C)CC,0.901 ± 0.093
16,CCOC(=O)N1CCC(=C2c3ccc(Cl)cc3CCc3cccnc32)CC1,0.953 ± 0.053
17,Cc1cc(OCC(=O)Nc2ccccc2-c2ccccc2)ccc1Br,0.972 ± 0.099
18,NC(CO)(CO)CO.O=C(c1ccccc1)c1ccc2n1CCC2C(=O)O (centres undefined),0.977 ± 0.14
19,O=C(Nc1cc(C(F)(F)F)cc(C(F)(F)F)c1)c1cc2ccccc2o1,0.952 ± 0.12
